Test results as given in the supplement of paper PMC6555819.

Tests used:
Assay in all cases: PBM binding z-score (relative to random genomic background probes); higher = stronger binding; sequences stand for … in GC…GCGATTGACAGCGTAGAATGAAGG
[1] = system: FXR:RXRa (NR concentration 270 nM, RXRa partner concentration 90 nM)
Procedure, shortened: (§1)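 Ligand-free nuclear receptor dimers were bound for 1 h to custom Agilent 4×180K protein-binding microarrays. Detection used antibodies against each partner (one per run). Binding z-scores rest on regression-normalized fluorescence, with random background probes as the reference.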

[2] = system: LXRa:RXRa (NR concentration 270 nM, RXRa partner concentration 90 nM)
Procedure, shortened: as §1

[3] = system: LXRa homodimer (NR concentration 270 nM)
Procedure, shortened: as §1

[4] = system: LXRb:RXRa (NR concentration 270 nM, RXRa partner concentration 90 nM)
Procedure, shortened: as §1

[5] = system: LXRb homodimer (NR concentration 270 nM)
Procedure, shortened: as §1

[6] = system: PPARa:RXRa (NR concentration 270 nM, RXRa partner concentration 90 nM)
Procedure, shortened: as §1

[7] = system: PPARg:RXRa (NR concentration 180 nM, RXRa partner concentration 90 nM)
Procedure, shortened: as §1

[8] = system: PPARg:RXRa 270nM:90nM, anti-RXR (NR concentration 270 nM, RXRa partner concentration 90 nM)
Procedure, shortened: as §1

[9] = system: PPARg:RXRa 30nM:10nM, anti-RXR (NR concentration 30 nM, RXRa partner concentration 10 nM)
Procedure, shortened: as §1

[10] = system: PPARg:RXRa 90nM:30nM, anti-RXR (NR concentration 90 nM, RXRa partner concentration 30 nM)
Procedure, shortened: as §1

Sequence | PBM binding z-score [1] | PBM binding z-score [2] | PBM binding z-score [3] | PBM binding z-score [4] | PBM binding z-score [5] | PBM binding z-score [6] | PBM binding z-score [7] | PBM binding z-score [8] | PBM binding z-score [9] | PBM binding z-score [10]
ATCTCTAGGTAAAAGATCAGTGAATCCCGAGGAT | 0.18 | -0.223 | 0.0922 | -0.31 | 0.167 | 2.45 | 4.48 | 5.32 | 4.13 | 5.66
CGAACTAGGTCAAGGACATTGAATCTCCGCACGC | 3.45 | 2.4 | 0.44 | 1.68 | 0.0209 | 4.43 | 7.54 | 6.28 | 4.19 | 6
GCTAGCAGGCCATTTGGATCACTCAATGACGGGC | -0.129 | -0.387 | -0.841 | -0.881 | -0.721 | -0.45 | 0.511 | -0.386 | -0.566 | -0.739
ATATGTAGGGTAAGGGTCATTCAGGTTGGTTCGC | 4.75 | 4.47 | 2.94 | 4.47 | 3.06 | 6.52 | 11.9 | 10.3 | 11.2 | 12
CGTACTGGGCCAAGGTCATTGATCAGTCAAAGCA | 3.11 | 3.03 | 1.23 | 3 | -0.201 | 3.99 | 4.09 | 4.29 | 1.79 | 3.54
TCACATAGGTAAACAGGTGAAAGTCCGTAAGTTA | 0.14 | 0.698 | 0.285 | 0.803 | -0.368 | 2.06 | 1.27 | 2.75 | 3.62 | 3.11
CCGAGTAGGTTAGGGGGCATTCAGGCAACGGTGA | 1.36 | 1.91 | 0.834 | 4.42 | 6.02 | 4.43 | 6.67 | 7.33 | 5.18 | 7.46
CTCCCAAGGTGAACAAGGTCGTTGATTACTATTC | 1.08 | 1.47 | 0.177 | 1.84 | -0.42 | 2.36 | 0.575 | 1.07 | 0.0592 | 0.823
CGTCCAAGGCCAATGCTAGGTCAGTGAAAGCATT | 0.0419 | -0.0335 | 0.187 | -0.036 | -0.831 | 0.242 | -0.45 | -0.432 | -1.33 | -0.866
TCTGCTAGGTCAGTTGGTCTGCTAACGAGCTGCC | 0.643 | 0.261 | -0.897 | -0.119 | 0.334 | 0.9 | -0.466 | 1.02 | 0.751 | 1.14
CCTACTGGGCCATCAGGTCATTCATATCAACGTT | 1.41 | 1.28 | 1.89 | 1.61 | -0.0742 | 2.72 | 2.7 | 3.47 | 1.16 | 2.86
CCTACTGGGCCAAAGGTCATCGATTCCAATGCTC | 4.44 | 5.28 | 3.59 | 4.41 | 0.378 | 6.8 | 11.5 | 10.6 | 10.6 | 11.5
ATCTCTAGGGAACAAGTTCAGTGAAAGAGAGGAC | 0.199 | 0.374 | 0.318 | 0.32 | 0.577 | 0.667 | 0.723 | 1.08 | 0.126 | 0.728
TCCCGGAGGACACGAAGGTCAGAGCTTTCCAGAG | 1.21 | 1.09 | 0.214 | 0.838 | -1.26 | 1.81 | 0.359 | 1.33 | 1.5 | 1.41
CCTATTCGTTGACCATAAGGGCAACCGAAGCTCG | 0.737 | 0.584 | 0.874 | 0.578 | 1.19 | 0.766 | 0.4 | 0.418 | 0.115 | 0.223
GCTAGCAGGCCCTTTGGGTCACTCAATGACGGGC | -0.0163 | -0.0683 | -0.519 | -0.325 | -1.53 | 0.647 | 0.157 | 0.373 | -0.568 | 0.116
ATCTCTAGGTATGACTCAGTTCAGTGAAGAACGC | 0.312 | 0.266 | 0.305 | 0.205 | 0.789 | 0.0186 | 0.264 | 0.0643 | -0.0117 | 0.0715
CGAACTAGTTCATTGACAGGACAGTGAATAGTAA | 0.24 | 0.585 | 0.0589 | 0.212 | -0.317 | 0.375 | 0.284 | 0.0577 | -0.0865 | -0.122
ATCGAAAGGTCGAGGTGACTATAGAGAAAGGGAA | 4.61 | 3.47 | 0.0804 | 2.68 | 0.167 | 4.72 | 3.8 | 3.74 | 1.66 | 3.09
ACTATTAGTTGACTTAGGGCCACCGATACGACGC | 0.803 | 0.394 | 0.324 | 0.152 | 0.713 | 0.121 | 1.07 | 0.422 | 0.18 | 0.363
ACTAGCACGCCAAGGGTCACTCAAGATTAGTCCG | 2.79 | 3.15 | 0.382 | 3.1 | -0.324 | 3.64 | 2.48 | 3.7 | 1.47 | 3.3
CCTATTAGTTGACCATAAGGGCAAGCGAAGCTCG | 0.766 | 0.114 | 0.254 | 0.218 | 0.573 | 0.369 | 0.36 | 0.458 | -0.0041 | 0.237
TTACGAAGGTGAGCTGAGGTCGTTGATCCAACTC | 2.65 | 1.46 | -0.333 | 0.8 | -0.914 | 1.52 | 0.0154 | 0.637 | -0.115 | 0.0816
CCGACTGGGGCAAAGGTTACCCTACTCAGTACGA | 1.55 | 1.36 | 0.204 | 1.69 | -1.04 | 4.95 | 10.4 | 8.13 | 8.18 | 9.15

Sequence | PBM binding z-score [1] | PBM binding z-score [2] | PBM binding z-score [3] | PBM binding z-score [4] | PBM binding z-score [5] | PBM binding z-score [6] | PBM binding z-score [7] | PBM binding z-score [8] | PBM binding z-score [9] | PBM binding z-score [10]
TCGAGTAGGTTACCAATGGGGCATTCAGCTTTCT | 0.0683 | 1.23 | -0.798 | 0.966 | -0.683 | 1.26 | 0.191 | 1.15 | 1.14 | 1.11
CCGACTGGGGCAGACAGGTTACCATACCATCCGG | -0.305 | -0.476 | -0.144 | -0.341 | -0.833 | 0.114 | 0.832 | 0.0365 | -0.675 | -0.262
CGCCAAAGTTCAACTAAGGTAACGTAAAGCACGC | 5.71 | 6.43 | 4.61 | 4.35 | 2.19 | 5.16 | 4.03 | 5.02 | 1.67 | 3.91
GCTTGTAGATCAAGGTCAAGAAAGACTAAGCTAA | 3.17 | 3.25 | 0.618 | 3.02 | 0.0549 | 3.91 | 1.86 | 3.04 | 0.697 | 2.12
TCTAGTTGGCCACGGAGGTCACACACGACGGGTA | 2.71 | 2.79 | 1.39 | 3.2 | 0.0016 | 3.68 | 2.32 | 2.96 | 2.82 | 2.84
TCTTATAGGTAAATGCTAGGTGAAAGTCCGATCT | 1.33 | 1.6 | 0.477 | 1.11 | 0.669 | 1.27 | 0.531 | 2.5 | 3.79 | 3.41
TCTTGTAGATCAAAGGTTAAGAAAGCCGAAGCCT | 1.74 | 1.97 | -0.166 | 2.14 | -0.146 | 4.65 | 8.31 | 8.09 | 9.09 | 8.69
ACTTTTAGTTGACTTAGGGCAACCGATACGACGC | 0.918 | 0.796 | 0.546 | 0.578 | 1.38 | 0.361 | 0.9 | 0.521 | 0.607 | 0.54
TCATATAGGTATAAGGTGAAAGTCGGTGTGGTAA | 1.55 | 1.21 | 0.319 | 1.37 | 0.352 | 3.14 | 3.92 | 5.38 | 5.06 | 5.68
CTCAAAAGGTCGGTTGAGGTGAGTATACGGATAA | 2.63 | 1.8 | -0.331 | 1.63 | 0.0339 | 2.98 | 0.821 | 1.29 | 0.383 | 0.881
GCATATAGGTAATACAAGGTTAAAGTCCGATTGT | 0.589 | 5.43 | 4.13 | 2.63 | -0.0858 | 2.39 | 1.69 | 1.5 | 0.655 | 0.992
ATGTGTAGGTTAAGGGTCATTCAGGTTGGTTCGC | 5.28 | 4.85 | 3.49 | 4.71 | 2.56 | 5.72 | 9.4 | 8.54 | 9.74 | 9.9
CCTACTGGGCCATGAGGTCATTGATATCAACGTT | 3.57 | 2.77 | 1.87 | 3.24 | -0.168 | 4.19 | 4.59 | 4.66 | 2.55 | 4.53
AGTCAAAGTTCAGGACCAGGTAACGTAAAGCACG | 4.33 | 3.63 | 1.19 | 1.72 | 0.134 | 3.32 | 4.94 | 4.9 | 2.16 | 4.19
ATCTCTAGGTAAAGATAGTTCAGTGTATGCAAAT | 0.705 | 4.16 | 0.797 | 0.893 | 0.581 | 1.05 | 0.827 | 0.452 | 0.59 | 0.44
TTACCAAGGTGAAAGCTCGTTGATGCACGCCTTG | 0.225 | -0.099 | -0.701 | -0.367 | -1.12 | 1.29 | 0.87 | 1.43 | 0.448 | 0.792
CGAACTAGGCCATCCAGGACAGTGAATACATTGA | -0.177 | -0.379 | -0.0398 | -0.306 | -0.512 | 1.64 | 2.39 | 1.71 | 0.404 | 1.19
CGTCCAAGGTCAAGGTCAGTAAAAGAGACTCGAA | 7.33 | 5.66 | 1.22 | 4.68 | 0.908 | 5.72 | 6.21 | 5.92 | 2.62 | 4.87
GCTGCTAGGTCAACTGATGGTCTGCTAAAGCTCG | 3.83 | 2.66 | -0.135 | 1.8 | 0.0375 | 3.45 | 2.31 | 2.78 | 0.103 | 1.81
GCGGCTAGGTCAGGTTGGTCAGCTAACGGGTACG | 1.14 | 0.573 | -0.172 | 0.648 | -0.613 | 1.33 | 0.166 | 0.609 | -0.687 | 0.275
CCTTACGGGTCACTGACAGGTTATAGCTTTTGGA | 4.62 | 4.13 | 0.331 | 3.35 | -0.0774 | 4.88 | 3.89 | 4.21 | 1.73 | 3.06
CATAGCAGGCCAGGGTCACTCAAGCATTTCGCTT | 2.42 | 1.71 | -0.165 | 2.2 | 0.0433 | 3.42 | 1.88 | 2.27 | 0.29 | 1.54
ACAGACAGGTGAGTGAAGGTAACGCAGCTGGACG | 0.617 | 0.126 | -0.468 | -0.215 | -0.518 | 0.197 | 0.826 | 0.162 | -0.109 | 0.232
GCATATAGGTAATCCAAGGTGAAAGTCCGATTGT | 2.37 | 2.66 | 0.0628 | 0.738 | -0.267 | 1.76 | 1.15 | 1.24 | 0.358 | 0.949
